From article PMC5540273 (PLoS ONE, 2017)

Tested on: T1, BIKE
T1 construct: gene BMP2K
Conditions: concentration: 1 μM, replicates: in singlicate; n = 1
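Also: KINOMEscan kinase panel screen.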

SMILES	%Inh [%]
Cc1ccc(NC(=O)c2cccc(C#N)c2)cc1-c1ccc(C(=O)Nc2ccncc2)cc1 [GSK1398463]	24
CS(=O)(=O)CCNCc1ccc(-c2ccc3ncnc(Nc4ccc(OCc5ccccc5)c(Cl)c4)c3c2)o1.Cl [GW574783]	19
Fc1ccc(-c2ncn(CCCNCc3ccccc3)c2-c2ccncc2)cc1	0
CCc1nc(-c2cccc(C)c2)c(-c2ccnc(NC(=O)c3ccccc3)c2)s1	0
c1ccc(-c2ccc3c(-c4ccnc(Nc5ccc6c(c5)OCCO6)n4)cnn3n2)cc1 [GW818941]	27
CSc1ccc(NC2=C(c3ccccc3Cl)C(=O)NC2=O)cc1 [SB-342411]	19
FC(F)(F)c1ccc(-c2cc(-c3c[nH]nc3-c3ccccn3)ccn2)cc1 [GW599550]	13
COc1ccc(NC(=O)Nc2ccc(C)c(-c3ccc(C(=O)Nc4ccncc4)cc3)c2)cc1 [GSK1398475]	0
Fc1ccc(Nc2nccc(-c3c(-c4ccc(Cl)cc4)nn4ncccc34)n2)cc1F [GW829058]	0
Cn1cc(-c2ccc3c(c2)CCN3C(=O)Cc2cccc(C(F)(F)F)c2)c2c(N)ncnc21 [GSK2606414]	26
O=C(CCO)NCCn1ccc2ncnc(Nc3ccc(Oc4cccc(C(F)(F)F)c4)c(Cl)c3)c21	0
CNc1nccc(-c2c(-c3ccc(F)cc3)ncn2CCCN2CCOCC2)n1 [SB-222516]	0
COC(=O)c1cccc(NC(=O)NCCNc2ccnc(Nc3ccc(F)cc3)n2)c1 [GSK1379883]	22
